# According to PubChem BioAssay (EPA / NIEHS):
# The source made the active and inactive calls. The calls were made as follows: active = hit-call score of the fitted dose curve at least 0.9, where 1 is the maximum; inactive = score below 0.9.
# Assays:
# [1] = CEETOX_H295R_PROG: CeeTox H295R High-throughput Steroidogenesis Assay for Progesterone (PROG) (AID 2283442); conditions: actives raise or lower the signal;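 also: human H295R adrenal cells primed with 10 µM forskolin before dosing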
# Method in brief: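 H295R adrenal cells prestimulated 48 h with 10 uM forskolin, then exposed 48 h to test chemical in 0.1% DMSO. Progesterone in medium quantified by HPLC-MS/MS after MTBE extraction; viability checked by MTT in same wells.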
# [2] = read-out: Tumor necrosis factor receptor superfamily member 6 (Homo sapiens) (UniProt P25445); experiment: LTEA_HepaRG_FAS: Life Technologies and Expression Analysis (LTEA) Assay for Fas cell surface death receptor (FAS) using HepaRG (AID 2283447); conditions: mRNA level, 48 h; actives raise or lower the signal
# Method in brief: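 FAS transcript level was measured by TaqMan qRT-PCR against three housekeeping genes after 48 h chemical exposure. Cells were HepaRG, 0.5% DMSO vehicle, with a top concentration of 100 uM and half-log dilutions over eight points, in duplicate.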
# [3] = read-out: Fatty acid synthase (Homo sapiens) (UniProt P49327); experiment: LTEA_HepaRG_FASN: Life Technologies and Expression Analysis (LTEA) Assay for Fatty Acid Synthase (FASN) using HepaRG (AID 2283448); conditions: mRNA level, 48 h; actives raise or lower the signal
# Method in brief: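 Differentiated human HepaRG cells were exposed for 48 h in serum-free induction medium to eight half-log concentrations up to 100 uM in 0.5% DMSO, in duplicate. FASN mRNA was quantified by TaqMan qRT-PCR, normalized to ACTB/GAPDH/POLR2A, and fitted bidirectionally against DMSO.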
# [4] = read-out: Cyclin D2 (CCND2), CCND2 (gene 894); experiment: LTEA_HepaRG_CCND2: Life Technologies and Expression Analysis (LTEA) Assay for Cyclin D2 (CCND2) using HepaRG (AID 2283449); conditions: mRNA level, 48 h; actives raise or lower the signal
# Method in brief: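 Read-out is CCND2 mRNA level measured by qRT-PCR in human HepaRG liver cells and normalised to three housekeeping genes. Chemicals were applied for 48 h at up to 100 uM, with gain or loss fitted relative to 0.5% DMSO.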
# [5] = read-out: Cyclin Dependent Kinase Inhibitor 1A (CDKN1A), CDKN1A (gene 1026); experiment: LTEA_HepaRG_CDKN1A: Life Technologies and Expression Analysis (LTEA) Assay for Cyclin Dependent Kinase Inhibitor 1A (CDKN1A) using HepaRG (AID 2283450); conditions: mRNA level, 48 h; actives raise or lower the signal
# Method in brief: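 Differentiated HepaRG cells in serum-free induction medium, exposed 48 h in duplicate to eight half-log concentrations up to 100 uM in 0.5% DMSO. mRNA measured by TaqMan qRT-PCR, normalized to ACTB, GAPDH, POLR2A; bidirectional fit versus DMSO.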
# [6] = read-out: Cyclin D1 (CCND1), CCND1 (gene 595); experiment: LTEA_HepaRG_CCND1: Life Technologies and Expression Analysis (LTEA) Assay for Cyclin D1 (CCND1) using HepaRG (AID 2283451); conditions: mRNA level, 48 h; actives raise or lower the signal;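 as to AC50: TaqMan qRT-PCR transcript level normalised to ACTB GAPDH and POLR2A housekeeping genes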
# Method in brief: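 Differentiated HepaRG cells exposed 48 h in serum-free induction medium to eight half-log concentrations from 100 uM top, 0.5% DMSO, duplicates. CCND1 mRNA measured by Fluidigm TaqMan qRT-PCR, normalised to ACTB, GAPDH, POLR2A; bidirectional fit.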
# [7] = read-out: catalase (CAT), CAT (gene 847); experiment: LTEA_HepaRG_CAT: Life Technologies and Expression Analysis (LTEA) Assay for catalase (CAT) using HepaRG (AID 2283452); conditions: mRNA level, 48 h; actives raise or lower the signal
# Method in brief: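 Expression of CAT was quantified by TaqMan qRT-PCR with ACTB/GAPDH/POLR2A normalization after 48 h chemical exposure of HepaRG. Eight-point half-log series, top 100 uM, in 0.5% DMSO; gain or loss fitted against vehicle.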
# [8] = read-out: flavin-containing dimethylaniline monooxygenases 3 (FMO3), FMO3 (gene 2328); experiment: LTEA_HepaRG_FMO3: Life Technologies and Expression Analysis (LTEA) Assay for flavin-containing dimethylaniline monooxygenases 3 (FMO3) using HepaRG (AID 2283453); conditions: mRNA level, 48 h; actives raise or lower the signal
# Method in brief: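 HepaRG, 48 h exposure, 8-pt half-log series from 100 uM, 0.5% DMSO vehicle, duplicates; FMO3 transcript by Fluidigm TaqMan qRT-PCR, housekeeping-normalized; gain/loss fit vs DMSO.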
# [9] = read-out: Cytochrome P450 (CYP1A1), CYP1A1 (gene 1543); experiment: LTEA_HepaRG_CYP1A1: Life Technologies and Expression Analysis (LTEA) Assay for Cytochrome P450 (CYP1A1) using HepaRG (AID 2283454); conditions: mRNA level, 48 h; actives raise or lower the signal
# Method in brief: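 Differentiated human HepaRG cells, after 48 h plating, exposed in duplicate for 48 h in serum-free induction medium to 8 half-log concentrations up to 100 uM in 0.5% DMSO. CYP1A1 mRNA by qRT-PCR, normalized to ACTB/GAPDH/POLR2A; bidirectional fit versus DMSO.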
# [10] = read-out: CFLAR gene, CFLAR (gene 8837); experiment: LTEA_HepaRG_CFLAR: Life Technologies and Expression Analysis (LTEA) Assay for CFLAR gene using HepaRG (AID 2283455); conditions: mRNA level, 48 h; actives raise or lower the signal
# Method in brief: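 HepaRG, 48 h exposure, 8-pt conc-response (100 uM top, half-log), 0.5% DMSO vehicle, duplicates. CFLAR expression by qRT-PCR; ACTB/GAPDH/POLR2A normalization; gain or loss fit vs DMSO baseline.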
# [11] = read-out: Forkhead box O1 (FOXO1), FOXO1 (gene 2308); experiment: LTEA_HepaRG_FOXO1: Life Technologies and Expression Analysis (LTEA) Assay for Forkhead box O1 (FOXO1) using HepaRG (AID 2283456); conditions: mRNA level, 48 h; actives raise or lower the signal
# Method in brief: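 Readout is FOXO1 transcript level by multiplexed qRT-PCR against three housekeeping genes, curve-fitted in both directions relative to 0.5% DMSO vehicle. Human HepaRG cultures received chemicals for 48 h, up to 100 uM in half-log steps.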
# [12] = CEETOX_H295R_TESTO: CeeTox H295R High-throughput Steroidogenesis Assay for Testosterone (TESTO) (AID 2283457); conditions: actives raise or lower the signal
# Method in brief: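 H295R adrenal cells, passage ≤10, exposed to chemicals for 48 h. Testosterone in medium measured by MTBE extraction and HPLC-MS/MS against a 7-point standard curve. Bidirectional fit versus DMSO; MTT viability checked in the same wells.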
# [13] = read-out: growth arrest and DNA damage 45 (GADD45A), GADD45A (gene 1647); experiment: LTEA_HepaRG_GADD45A: Life Technologies and Expression Analysis (LTEA) Assay for growth arrest and DNA damage 45 (GADD45A) using HepaRG (AID 2283458); conditions: mRNA level, 48 h; actives raise or lower the signal
# Method in brief: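 Differentiated HepaRG cells were exposed in duplicate for 48 h in serum-free induction medium to 8-point half-log concentrations up to 100 uM in 0.5% DMSO. GADD45A mRNA was measured by TaqMan qRT-PCR, normalized to ACTB, GAPDH and POLR2A, with bidirectional fitting versus DMSO.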
# [14] = read-out: Forkhead box O3 (FOXO3), FOXO3 (gene 2309); experiment: LTEA_HepaRG_FOXO3: Life Technologies and Expression Analysis (LTEA) Assay for Forkhead box O3 (FOXO3) using HepaRG (AID 2283459); conditions: mRNA level, 48 h; actives raise or lower the signal
# Method in brief: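 HepaRG, 48 h post-dose; 8 conc., half-log from 100 uM, 0.5% DMSO, duplicates; serum-free induction medium. Readout: FOXO3 mRNA, TaqMan qRT-PCR, housekeeping-normalized. Bidirectional curve fit vs DMSO baseline.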
# [15] = read-out: ABC Transporter (ABCB1), ABCB1 (gene 5243); experiment: LTEA_HepaRG_ABCB1: Life Technologies and Expression Analysis (LTEA) Assay for ABC Transporter (ABCB1) using HepaRG (AID 2283460); conditions: mRNA level, 48 h; actives raise or lower the signal
# Method in brief: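 Expression of ABCB1 was quantified by qRT-PCR against three housekeeping genes after human HepaRG cultures received test chemicals for 48 hours. Concentrations spanned eight half-log steps topping at 100 uM in 0.5% DMSO; gain or loss of signal was fitted relative to vehicle.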
# [16] = read-out: growth arrest and DNA damage 45 (GADD45B), GADD45B (gene 4616); experiment: LTEA_HepaRG_GADD45B: Life Technologies and Expression Analysis (LTEA) Assay for growth arrest and DNA damage 45 (GADD45B) using HepaRG (AID 2283461); conditions: mRNA level, 48 h; actives raise or lower the signal
# Method in brief: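 Differentiated human HepaRG cells in serum-free induction medium exposed 48 h in duplicate to eight concentrations, top 100 uM, half-log steps, 0.5% DMSO. GADD45B mRNA by TaqMan qRT-PCR, normalized to ACTB, GAPDH, POLR2A; bidirectional fit versus DMSO.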
# [17] = read-out: ABC Transporter (ABCC3), ABCC3 (gene 8714); experiment: LTEA_HepaRG_ABCC3: Life Technologies and Expression Analysis (LTEA) Assay for ABC Transporter (ABCC3) using HepaRG (AID 2283462); conditions: mRNA level, 48 h; actives raise or lower the signal
# Method in brief: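 Differentiated human HepaRG cells exposed 48 h in serum-free induction medium, 0.5% DMSO vehicle, 8-point half-log series to 100 uM in duplicate. ABCC3 mRNA by qRT-PCR, normalised to ACTB, GAPDH, POLR2A; bidirectional fit vs DMSO.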
# [18] = read-out: ABC Transporter (ABCB11), ABCB11 (gene 8647); experiment: LTEA_HepaRG_ABCB11: Life Technologies and Expression Analysis (LTEA) Assay for ABC Transporter (ABCB11) using HepaRG (AID 2283463); conditions: mRNA level, 48 h; actives raise or lower the signal
# Method in brief: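 ABCB11 transcript levels are read by Fluidigm TaqMan qRT-PCR after 48 h chemical treatment of human HepaRG cells. Concentrations span 100 uM downward in half-log steps with 0.5% DMSO; gain or loss is fitted against DMSO controls.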
# [19] = read-out: ABC Transporter (ABCC2), ABCC2 (gene 1244); experiment: LTEA_HepaRG_ABCC2: Life Technologies and Expression Analysis (LTEA) Assay for ABC Transporter (ABCC2) using HepaRG (AID 2283464); conditions: mRNA level, 48 h; actives raise or lower the signal
# Method in brief: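 Differentiated HepaRG cells in serum-free induction medium exposed 48 h to eight half-log concentrations up to 100 uM, 0.5% DMSO, in duplicate. ABCC2 mRNA measured by qRT-PCR (TaqMan, Fluidigm), normalized to ACTB, GAPDH and POLR2A. Fitted in both directions against DMSO.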
# [20] = read-out: Broad substrate specificity ATP-binding cassette transporter ABCG2 (Homo sapiens) (UniProt Q9UNQ0); experiment: LTEA_HepaRG_ABCG2: Life Technologies and Expression Analysis (LTEA) Assay for ABC Transporter (ABCG2) using HepaRG (AID 2283465); conditions: mRNA level, 48 h; actives raise or lower the signal
# Method in brief: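 Read-out is ABCG2 mRNA induction or loss quantified by qRT-PCR after 48 h chemical treatment of human HepaRG cells, normalized to three housekeeping genes. Concentrations reached 100 uM top in half-log steps; fitting was bidirectional against 0.5% DMSO.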
# Sequence of Fatty acid synthase (Homo sapiens) (P49327 whole entry, looked up): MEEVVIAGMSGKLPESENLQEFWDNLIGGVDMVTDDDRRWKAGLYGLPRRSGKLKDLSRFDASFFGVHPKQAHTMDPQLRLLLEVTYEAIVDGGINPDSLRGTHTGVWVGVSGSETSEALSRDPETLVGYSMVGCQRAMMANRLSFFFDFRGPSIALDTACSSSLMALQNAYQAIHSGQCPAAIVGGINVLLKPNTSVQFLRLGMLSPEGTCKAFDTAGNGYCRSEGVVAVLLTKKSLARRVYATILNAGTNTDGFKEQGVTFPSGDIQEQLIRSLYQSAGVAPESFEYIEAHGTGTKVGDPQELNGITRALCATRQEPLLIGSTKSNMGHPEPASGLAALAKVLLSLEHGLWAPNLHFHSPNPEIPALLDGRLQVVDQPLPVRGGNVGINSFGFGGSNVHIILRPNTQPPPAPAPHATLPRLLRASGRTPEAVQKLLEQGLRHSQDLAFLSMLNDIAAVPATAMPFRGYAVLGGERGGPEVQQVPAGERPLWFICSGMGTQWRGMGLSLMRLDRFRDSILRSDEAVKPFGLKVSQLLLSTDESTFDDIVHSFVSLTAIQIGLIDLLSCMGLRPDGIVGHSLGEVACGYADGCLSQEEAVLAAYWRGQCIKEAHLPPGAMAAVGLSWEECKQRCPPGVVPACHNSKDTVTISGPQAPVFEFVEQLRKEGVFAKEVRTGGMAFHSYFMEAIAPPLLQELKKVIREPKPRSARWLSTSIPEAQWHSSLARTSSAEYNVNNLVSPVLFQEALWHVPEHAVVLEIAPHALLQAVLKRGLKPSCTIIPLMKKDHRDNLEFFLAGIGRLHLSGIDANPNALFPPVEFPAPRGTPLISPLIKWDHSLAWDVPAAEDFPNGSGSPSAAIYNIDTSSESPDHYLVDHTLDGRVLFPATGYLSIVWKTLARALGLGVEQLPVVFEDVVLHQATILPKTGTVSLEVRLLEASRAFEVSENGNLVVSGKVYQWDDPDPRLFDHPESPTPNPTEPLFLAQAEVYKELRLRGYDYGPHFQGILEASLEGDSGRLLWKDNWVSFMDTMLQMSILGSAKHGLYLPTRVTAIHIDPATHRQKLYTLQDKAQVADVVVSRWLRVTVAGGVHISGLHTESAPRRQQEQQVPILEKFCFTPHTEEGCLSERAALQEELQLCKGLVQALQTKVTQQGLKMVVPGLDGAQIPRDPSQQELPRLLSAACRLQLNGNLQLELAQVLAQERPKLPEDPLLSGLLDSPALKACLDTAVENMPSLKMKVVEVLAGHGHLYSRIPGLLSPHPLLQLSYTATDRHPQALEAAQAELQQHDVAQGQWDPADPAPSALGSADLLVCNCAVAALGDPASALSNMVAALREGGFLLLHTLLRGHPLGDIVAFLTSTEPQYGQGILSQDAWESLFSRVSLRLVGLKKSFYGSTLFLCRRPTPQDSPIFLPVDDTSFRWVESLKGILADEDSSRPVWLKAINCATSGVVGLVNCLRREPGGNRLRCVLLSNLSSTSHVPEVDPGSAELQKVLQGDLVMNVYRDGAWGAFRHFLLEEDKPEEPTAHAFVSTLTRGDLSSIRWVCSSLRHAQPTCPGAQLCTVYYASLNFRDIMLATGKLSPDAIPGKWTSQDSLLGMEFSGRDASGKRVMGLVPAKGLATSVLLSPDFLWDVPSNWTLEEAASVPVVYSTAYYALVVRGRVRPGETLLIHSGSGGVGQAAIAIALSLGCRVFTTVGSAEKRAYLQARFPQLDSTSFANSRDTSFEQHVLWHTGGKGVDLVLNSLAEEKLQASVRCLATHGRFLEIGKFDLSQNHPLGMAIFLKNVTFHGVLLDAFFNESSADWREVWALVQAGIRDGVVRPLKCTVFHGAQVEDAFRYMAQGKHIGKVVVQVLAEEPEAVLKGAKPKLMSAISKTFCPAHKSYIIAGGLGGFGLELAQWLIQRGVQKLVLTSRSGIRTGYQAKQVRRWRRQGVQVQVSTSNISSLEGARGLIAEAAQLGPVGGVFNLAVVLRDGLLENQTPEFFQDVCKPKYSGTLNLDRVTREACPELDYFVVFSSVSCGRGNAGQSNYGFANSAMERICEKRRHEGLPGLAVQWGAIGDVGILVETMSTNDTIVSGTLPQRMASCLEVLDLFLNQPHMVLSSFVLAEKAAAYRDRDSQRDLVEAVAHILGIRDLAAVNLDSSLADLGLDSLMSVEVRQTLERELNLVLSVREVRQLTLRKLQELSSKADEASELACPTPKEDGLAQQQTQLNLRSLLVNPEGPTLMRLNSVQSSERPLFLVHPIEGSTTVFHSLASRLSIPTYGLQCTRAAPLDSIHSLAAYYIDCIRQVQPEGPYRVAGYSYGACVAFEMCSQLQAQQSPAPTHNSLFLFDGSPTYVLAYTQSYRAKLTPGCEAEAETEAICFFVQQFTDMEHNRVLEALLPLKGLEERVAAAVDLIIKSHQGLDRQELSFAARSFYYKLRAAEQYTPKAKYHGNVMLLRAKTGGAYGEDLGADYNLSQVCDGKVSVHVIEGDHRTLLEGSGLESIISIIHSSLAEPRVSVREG
# Sequence of Broad substrate specificity ATP-binding cassette transporter ABCG2 (Homo sapiens) (Q9UNQ0 whole entry, looked up): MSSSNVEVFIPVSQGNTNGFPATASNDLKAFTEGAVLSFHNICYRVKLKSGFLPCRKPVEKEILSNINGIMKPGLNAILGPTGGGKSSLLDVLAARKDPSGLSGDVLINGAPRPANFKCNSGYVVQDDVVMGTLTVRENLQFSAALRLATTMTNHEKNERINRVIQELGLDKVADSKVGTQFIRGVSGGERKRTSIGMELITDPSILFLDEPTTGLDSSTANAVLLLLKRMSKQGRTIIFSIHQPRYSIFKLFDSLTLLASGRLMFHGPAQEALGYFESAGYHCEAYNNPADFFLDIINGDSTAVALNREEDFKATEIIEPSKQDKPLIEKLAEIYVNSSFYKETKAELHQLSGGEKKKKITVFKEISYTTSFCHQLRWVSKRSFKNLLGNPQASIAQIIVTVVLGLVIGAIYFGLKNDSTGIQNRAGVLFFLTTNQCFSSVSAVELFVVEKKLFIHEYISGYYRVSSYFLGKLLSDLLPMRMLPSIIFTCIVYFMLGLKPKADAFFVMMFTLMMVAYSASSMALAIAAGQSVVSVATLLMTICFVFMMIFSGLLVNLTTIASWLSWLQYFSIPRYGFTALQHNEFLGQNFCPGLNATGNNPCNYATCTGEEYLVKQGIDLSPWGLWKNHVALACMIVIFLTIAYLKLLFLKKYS
compound,measurement,setting,value
CC(C)(O)c1cnn2c(-c3ccc(F)c(-c4c(F)cccc4C#N)c3)cnc2n1,AC50,[1],0.251 µM (active)
same,outcome,[2],inactive
same,outcome,[3],inactive
same,outcome,[4],inactive
same,outcome,[5],inactive
same,outcome,[6],inactive
same,outcome,[7],inactive
same,outcome,[8],inactive
same,AC50,[9],11.9 µM (active)
same,outcome,[10],inactive
same,outcome,[11],inactive
same,outcome,[12],inactive
same,outcome,[13],inactive
same,outcome,[14],inactive
same,AC50,[15],0.438 µM (active)
same,outcome,[16],inactive
same,outcome,[17],inactive
same,AC50,[18],13.1 µM (active)
same,AC50,[19],0.304 µM (active)
same,outcome,[20],inactive
Nc1ccc(Oc2ccc(N)cc2)cc1,AC50,[1],9.14 µM (active)
same,outcome,[2],inactive
same,outcome,[3],inactive
same,outcome,[5],inactive
same,outcome,[6],inactive
same,outcome,[7],inactive
same,outcome,[8],inactive
same,AC50,[9],37.5 µM (active)
same,outcome,[10],inactive
same,outcome,[11],inactive
same,outcome,[14],inactive
same,outcome,[15],inactive
same,outcome,[16],inactive
same,outcome,[17],inactive
same,outcome,[20],inactive
ClC1=C(Cl)C2(Cl)C3C(Cl)C=CC3C1(Cl)C2(Cl)Cl (configuration not stated),outcome,[2],inactive
same,outcome,[3],inactive
same,outcome,[4],inactive
same,outcome,[5],inactive
same,AC50,[6],18.4 µM (active)
same,outcome,[7],inactive
same,outcome,[8],inactive
same,AC50,[9],18.3 µM (active)
same,outcome,[10],inactive
same,outcome,[11],inactive
same,outcome,[13],inactive
same,outcome,[14],inactive
same,AC50,[15],1.45 µM (active)
same,outcome,[16],inactive
same,outcome,[17],inactive
same,AC50,[19],11.4 µM (active)
same,AC50,[20],8.6 µM (active)
